{
  "source": "the supplement of paper PMC12350171",
  "note": "Counter-ions that a name gives are not always drawn. Unmarked numbers belong to inactive results.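 How the source made its calls: active = AUC significantly below DMSO controls by Student t-fit with adjusted P under 0.01; inactive = not significantly reduced.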",
  "data": [
    {"system": "Vibrio cholerae", "experiment": "growth AUC normalised to DMSO control (fraction of control); higher = less growth inhibition, active = hit call of the paper", "conditions": "20 µM", "method_in_brief": "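Hemin and NAD were added to the medium for Haemophilus parainfluenzae. All pathogens, after two anaerobic passages, were inoculated at a starting OD578 of 0.01 into pre-reduced mGAM plates with 20 μM compound and 1% DMSO under breathable seals, and OD578 was read hourly for 24 h in three biological replicates. AUC of each growth curve was obtained with the trapezoidal rule up to the exponential-to-stationary transition and normalised to DMSO controls from the same plate.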", "values": [
      {"compound": "Cn1c(=O)c2c(ncn2CC(O)CO)n(C)c1=O", "note": "(stereo not given) [Diprophylline]", "growth AUC normalised to DMSO control": 0.971},
      {"compound": "CC(C)(C)NC[C@@H](O)COc1cccc2c1CCCC2=O", "note": "[(+) Levobunolol hydrochloride]", "growth AUC normalised to DMSO control": 0.978},
      {"compound": "C[C@]12CCC(=O)C=C1CC[C@@H]1[C@@H]2[C@@H](O)C[C@@]2(C)[C@H]1CC[C@]2(O)C(=O)CO", "note": "[Hydrocortisone]", "growth AUC normalised to DMSO control": 0.97},
      {"compound": "C#Cc1cccc(Nc2ncnc3cc(OCCOC)c(OCCOC)cc23)c1", "note": "[Erlotinib]", "growth AUC normalised to DMSO control": 1.02},
      {"compound": "O=C1CCC(N2C(=O)c3ccccc3C2=O)C(=O)N1", "note": "(stereo not given) [Thalidomide]", "growth AUC normalised to DMSO control": 0.996},
      {"compound": "CCOC(=O)C1=C(COCCN)NC(C)=C(C(=O)OC)C1c1ccccc1Cl", "note": "(stereo not given) [Amlodipine]", "growth AUC normalised to DMSO control": 0.985},
      {"compound": "COc1ccc(CN(CCN(C)C)c2ccccn2)cc1", "note": "[Pyrilamine maleate]", "growth AUC normalised to DMSO control": 0.969},
      {"compound": "CN1CCCC(CC2c3ccccc3Sc3ccccc32)C1", "note": "(stereo not given) [Metixene hydrochloride]", "growth AUC normalised to DMSO control": 0.944},
      {"compound": "CC(C)/N=c1\\cc2n(-c3ccc(Cl)cc3)c3ccccc3nc-2cc1Nc1ccc(Cl)cc1", "note": "[Clofazimine]", "growth AUC normalised to DMSO control": 1},
      {"compound": "NC(N)=Nc1nc(CSCC/C(N)=N/S(N)(=O)=O)cs1", "note": "[Famotidine]", "growth AUC normalised to DMSO control": 0.993},
      {"compound": "O=C1c2ccccc2C(=O)C1c1ccccc1", "note": "[Phenindione]", "growth AUC normalised to DMSO control": 0.983},
      {"compound": "CN1CCN2c3ccccc3Cc3ccccc3C2C1", "note": "(stereo not given) [Mianserine hydrochloride]", "growth AUC normalised to DMSO control": "0.868 (active)"},
      {"compound": "CCN1C(=O)NC(c2ccccc2)C1=O", "note": "(stereo not given) [Ethotoin]", "growth AUC normalised to DMSO control": 0.996},
      {"compound": "CC(=O)OCC(=O)[C@@]12OC3(CCCC3)O[C@@H]1C[C@H]1[C@@H]3CCC4=CC(=O)C=C[C@]4(C)[C@@]3(F)[C@@H](O)C[C@@]12C", "note": "[Amcinonide]", "growth AUC normalised to DMSO control": 1.04},
      {"compound": "CCc1cccc(CC)c1NC(=O)CN(CC(=O)O)CC(=O)O", "note": "[Etifenin]", "growth AUC normalised to DMSO control": 0.989},
      {"compound": "COc1ccc(C(Cl)=C(c2ccc(OC)cc2)c2ccc(OC)cc2)cc1", "note": "[Chlorotrianisene]", "growth AUC normalised to DMSO control": 0.983},
      {"compound": "CC(=O)c1ccc2c(c1)N(CCCN(C)C)c1ccccc1S2", "note": "[Acetopromazine maleate salt]", "growth AUC normalised to DMSO control": 0.888},
      {"compound": "CCN1CCCC(OC(=O)C(c2ccccc2)c2ccccc2)C1", "note": "(stereo not given) [Piperidolate hydrochloride]", "growth AUC normalised to DMSO control": 1.03},
      {"compound": "CCCCOc1ccc(CC(=O)NO)cc1", "note": "[Bufexamac]", "growth AUC normalised to DMSO control": 1.01},
      {"compound": "NC[C@@H]1O[C@H](O[C@H]2[C@@H](O)[C@H](O[C@@H]3[C@@H](O)[C@H](N)C[C@H](N)[C@H]3O[C@H]3O[C@H](CN)[C@@H](O)[C@H](O)[C@H]3N)O[C@@H]2CO)[C@H](N)[C@@H](O)[C@@H]1O", "note": "[Neomycin sulfate]", "growth AUC normalised to DMSO control": 1.05},
      {"compound": "COc1cc(C(=O)OCCCN2CCCN(CCCOC(=O)c3cc(OC)c(OC)c(OC)c3)CC2)cc(OC)c1OC", "note": "[Dilazep dihydrochloride]", "growth AUC normalised to DMSO control": 1.01},
      {"compound": "NC1CCN(c2c(F)cc3c(=O)c(C(=O)O)cn(C4CC4)c3c2Cl)C1", "note": "(stereo not given) [Clinafloxacin]", "growth AUC normalised to DMSO control": "0.023 (active)"},
      {"compound": "CC(=O)O[C@H]1C[C@@]2(C)[C@@H](C[C@@H](O)[C@H]3[C@@]4(C)CC[C@@H](O)[C@@H](C)[C@@H]4CC[C@@]32C)/C1=C(\\CCC=C(C)C)C(=O)O", "note": "[Fusidic acid sodium salt]", "growth AUC normalised to DMSO control": 0.927},
      {"compound": "c1cnc(N2CCN(Cc3ccc4c(c3)OCO4)CC2)nc1", "note": "[Piribedil]", "growth AUC normalised to DMSO control": 0.999},
      {"compound": "O=C(CCCCC(=O)Nc1c(I)cc(I)c(C(=O)O)c1I)Nc1c(I)cc(I)c(C(=O)O)c1I", "note": "[Iodipamide]", "growth AUC normalised to DMSO control": 0.995},
      {"compound": "COc1ccc2c(c1)C(=O)N(CCc1ccc(S(=O)(=O)NC(=O)NC3CCCCC3)cc1)C(=O)C2(C)C", "note": "[Gliquidone]", "growth AUC normalised to DMSO control": 0.995},
      {"compound": "CC1(C)S[C@@H]2[C@H](NC(=O)[C@H](C(=O)O)c3ccsc3)C(=O)N2[C@H]1C(=O)O", "note": "[Ticarcillin sodium]", "growth AUC normalised to DMSO control": "0.116 (active)"},
      {"compound": "CCOC(=O)/C=C(C)/C=C/C=C(C)/C=C/c1c(C)cc(OC)c(C)c1C", "note": "[Etretinate]", "growth AUC normalised to DMSO control": 0.998},
      {"compound": "O=C(O)COCCN1CCN(C(c2ccccc2)c2ccc(Cl)cc2)CC1", "note": "(stereo not given) [Cetirizine dihydrochloride]", "growth AUC normalised to DMSO control": 0.988},
      {"compound": "CCN(CC)C(C)CN1c2ccccc2Sc2ccccc21", "note": "(stereo not given) [Ethopropazine hydrochloride]", "growth AUC normalised to DMSO control": 0.918}
    ]}
  ]
}
